Results as given in PubChem BioAssay (NCATS).
“And” between values parts separate entries of the source, which are not always exact repeats. Equal entries are not always repeated. Results filed as inconclusive are left out. The source made the active and inactive calls. Unless noted, the call rests on the fitted dose curve; in most records, active means well fitted curve in the direction sought with a large enough effect; inconclusive means small, poorly fitted or top-dose-only effect, or another doubt; inactive means no such curve, though single readings can be large; an effect the other way counts as inactive or inconclusive.

How the values were obtained:
[1] = target: Lysosomal acid glucosylceramidase (Homo sapiens) (UniProt P04062); assay: Glucocerebrosidase-p2 (AID 348; in the data active means potency below about 10 µM; further: potency means the concentration at half of the fitted maximal effect); settings: purified GBA, blue fluorogenic substrate, 40 min
Lysosomal acid glucosylceramidase (Homo sapiens), sequence (P04062 whole entry, looked up): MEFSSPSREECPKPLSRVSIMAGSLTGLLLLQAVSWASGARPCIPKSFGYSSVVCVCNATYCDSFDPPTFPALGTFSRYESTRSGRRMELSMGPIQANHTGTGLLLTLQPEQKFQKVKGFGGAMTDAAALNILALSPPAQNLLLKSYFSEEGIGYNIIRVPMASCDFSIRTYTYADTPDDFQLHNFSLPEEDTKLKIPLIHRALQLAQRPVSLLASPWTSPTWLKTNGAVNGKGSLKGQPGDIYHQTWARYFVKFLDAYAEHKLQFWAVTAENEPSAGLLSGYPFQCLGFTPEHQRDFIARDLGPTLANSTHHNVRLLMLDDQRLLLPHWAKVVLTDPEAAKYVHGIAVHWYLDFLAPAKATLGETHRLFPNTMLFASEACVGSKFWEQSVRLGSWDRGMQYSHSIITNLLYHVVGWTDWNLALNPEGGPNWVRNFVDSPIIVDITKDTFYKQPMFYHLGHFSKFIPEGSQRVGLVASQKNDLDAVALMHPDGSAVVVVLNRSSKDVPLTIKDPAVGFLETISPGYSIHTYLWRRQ
Outline: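 Normal human glucocerebrosidase (0.2 nM) with blue fluorogenic substrate (80 uM final) in citrate/phosphate pH 5.9 with 10mM sodium taurocholate, 0.01% tween-20; 40 min RT, NaOH/glycine stop; fluorescence Ex 365/Em 440; AC50 from a titration from 0.6 nM upwards.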

[2] = AP1 Signaling Pathway (AID 357; active means well fitted curve in either direction with a large enough effect, not every such curve was filed as active;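 further: ME-180 reporter cells stimulated with EGF at its EC50 level; on the % scale 0 is the no-effect control and ±100 the full control effect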)
Outline: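 A ratiometric CCF4 readout (405 nm excitation; 460 and 530 nm emission) quantified AP-1-driven beta-lactamase in ME-180 cells after 5 h with compound and EC50 EGF; AC50 values were derived for activators and inhibitors.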

[3] = NFAT Signaling Pathway (AID 444; active means well fitted curve in either direction with a large enough effect, not every such curve was filed as active;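 further: carbachol stimulus at about its EC50 of 1 µM final; on the % scale 0 is the no-effect control and ±100 the full control effect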); settings: Jurkat NFAT-bla M1, carbachol, beta-lactamase ratio, 5 h
Outline: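 Jurkat cells carrying an NFAT-driven β-lactamase reporter and co-transfected muscarinic M1 receptor were treated with compound plus carbachol (1 uM final, an EC50 level) for 5 h at 37 °C. CCF4 loading followed for 1 h at RT; 460/530 nm ratio gave %activity.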

[4] = Stat Signaling Pathway (AID 446; active means well fitted curve in either direction with a large enough effect, not every such curve was filed as active;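 further: ME-180 cervical cancer cells given 40 pM IL-6 alongside compound; SIE-controlled beta-lactamase reporter measured as 460/530 nm FRET emission ratio; on the % scale 0 is the no-effect control and ±100 the full control effect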)
Outline: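 Compound effects on IL-6-induced STAT reporter activity were measured in ME-180 cells. After overnight culture, cells were co-treated with 40 pM IL-6 for 5 hrs before beta-lactamase substrate loading at room temperature.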

[5] = target: Glucocorticoid receptor (Homo sapiens) (UniProt P04150); assay: GR-GFP Redistribution (AID 450;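 active means compounds whose dose series gives a full or clear partial fitted curve of increased nuclear translocation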; further: potency means the concentration at half of the fitted maximal effect); settings: U2OS GR-GFP nuclear translocation, laser cytometry, 2 h
Glucocorticoid receptor (Homo sapiens), sequence (P04150 whole entry, looked up, the tested form may be a part): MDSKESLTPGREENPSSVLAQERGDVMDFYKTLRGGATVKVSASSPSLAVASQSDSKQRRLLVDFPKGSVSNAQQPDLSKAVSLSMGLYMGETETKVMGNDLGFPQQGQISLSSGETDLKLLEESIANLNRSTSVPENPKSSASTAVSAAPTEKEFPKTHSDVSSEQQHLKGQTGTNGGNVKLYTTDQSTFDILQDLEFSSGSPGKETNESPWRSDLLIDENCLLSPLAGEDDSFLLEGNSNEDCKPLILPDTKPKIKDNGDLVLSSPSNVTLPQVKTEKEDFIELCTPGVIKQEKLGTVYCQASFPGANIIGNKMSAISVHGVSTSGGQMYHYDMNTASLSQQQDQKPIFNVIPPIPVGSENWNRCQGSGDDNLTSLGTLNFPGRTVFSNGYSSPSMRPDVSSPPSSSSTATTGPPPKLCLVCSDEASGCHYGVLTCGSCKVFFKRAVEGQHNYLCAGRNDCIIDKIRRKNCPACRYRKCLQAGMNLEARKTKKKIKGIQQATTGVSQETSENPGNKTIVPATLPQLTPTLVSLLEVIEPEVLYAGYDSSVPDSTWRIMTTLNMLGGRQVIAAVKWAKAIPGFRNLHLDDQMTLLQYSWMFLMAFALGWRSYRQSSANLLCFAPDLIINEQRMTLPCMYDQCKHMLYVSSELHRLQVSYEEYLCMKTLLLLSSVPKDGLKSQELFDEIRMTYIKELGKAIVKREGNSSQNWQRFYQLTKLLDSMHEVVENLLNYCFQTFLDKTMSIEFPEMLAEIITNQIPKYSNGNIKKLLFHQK

[6] = target: Glucocorticoid receptor (Homo sapiens) (UniProt P04150); assay: GR-EFC Redistribution (AID 451; calls by dose curve; further: potency means the concentration at half of the fitted maximal effect); settings: CHO-K1 GR-EFC translocation, beta-gal luminescence, 2 h
Outline: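 CHO-K1 cells stably expressing nuclear-localized β-gal enzyme acceptor and GR fused C-terminally to the enzyme donor fragment; ligand-driven nuclear translocation restores β-gal by complementation. Compounds titrated up to 46 uM final, 2 h at 37 °C; luminescence read.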

[7] = target: Mitogen-activated protein kinase 10 (Mus musculus) (UniProt Q61831); assay: JNK3 AlphaScreen Assay (AID 530; active means well fitted curve in either direction with a large enough effect, not every such curve was filed as active;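 further: kinase came from lysate of stimulated human HepG2 cells; signal reports phosphorylation of biotinylated GST-cJun 1-79 at Ser73 with 10 µM ATP; on the % scale 0 is the no-effect control and ±100 the full control effect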)
Outline: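 Phosphorylation of biotinylated GST-cJun(1-79) at Ser73 is measured by AlphaScreen proximity luminescence. Enzyme is JNK3 in HepG2 lysates activated with interleukin-1beta and tumor necrosis factor alpha; ATP is 10 uM final.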

[8] = target: 3',5'-cyclic-AMP phosphodiesterase 4B (Homo sapiens) (UniProt Q07343); assay: qHTS Assay for Inhibitors of PDE-IV (AID 607; active means well fitted activation curve with a large enough effect in the main read-out, with a control signal flat, not every such curve was filed as active; further: % of control where 0% means no effect)
3',5'-cyclic-AMP phosphodiesterase 4B (Homo sapiens), sequence (Q07343 whole entry, looked up): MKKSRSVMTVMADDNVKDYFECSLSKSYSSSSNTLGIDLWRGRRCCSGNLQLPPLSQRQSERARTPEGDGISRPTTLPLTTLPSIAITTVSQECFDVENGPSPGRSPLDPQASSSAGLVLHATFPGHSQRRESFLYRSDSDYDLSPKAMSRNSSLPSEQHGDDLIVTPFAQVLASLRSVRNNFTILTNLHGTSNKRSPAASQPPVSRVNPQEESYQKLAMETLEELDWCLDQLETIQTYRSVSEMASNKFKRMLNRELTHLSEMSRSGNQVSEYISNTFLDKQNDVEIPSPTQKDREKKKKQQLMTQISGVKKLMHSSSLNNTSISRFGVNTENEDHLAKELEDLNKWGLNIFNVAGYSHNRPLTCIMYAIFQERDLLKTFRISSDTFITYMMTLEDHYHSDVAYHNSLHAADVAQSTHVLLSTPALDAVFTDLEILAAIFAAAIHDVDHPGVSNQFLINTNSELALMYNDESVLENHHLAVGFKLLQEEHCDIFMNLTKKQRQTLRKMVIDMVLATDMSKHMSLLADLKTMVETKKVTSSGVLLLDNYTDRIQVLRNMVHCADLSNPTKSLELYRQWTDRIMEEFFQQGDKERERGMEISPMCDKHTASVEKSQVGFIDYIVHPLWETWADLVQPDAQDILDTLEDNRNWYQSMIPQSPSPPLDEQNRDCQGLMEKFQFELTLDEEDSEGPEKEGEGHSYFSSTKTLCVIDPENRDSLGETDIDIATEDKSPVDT
Outline: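 ACTOne HEK293 cells carry a modified cAMP-gated CNG channel and express endogenous PDE4; plated 1000 cells/well, compounds up to 22.9 uM final. Membrane-potential dye fluorescence (ex 535/em 590) was read; parental cells received 10 uM forskolin + 100 uM RO 20-1724.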

[9] = qHTS Assay for Lipid Storage Modulators (AID 1519; calls by dose curve); settings: Drosophila S3 cells, BODIPY lipid droplet/cell ratio, laser cytometry, cells loaded with oleic acid; for activity change, negative = inhibition: at 57.5 µM (top of the series)
Outline: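 Cells seeded at 5,000 per well were treated with compounds over a concentration series and loaded with oleic acid (400 uM, as added). Lipid droplet fluorescence (488 nm excitation, 500-530 nm channel) was read by laser-scanning cytometry and normalized to 20 uM Triacsin C.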

[10] = target: DNA dC->dU-editing enzyme APOBEC-3G (Homo sapiens) (UniProt Q9HC16); assay: qHTS for inhibitors of Vif-A3G interactions: Validation (AID 588379); further: 0% is about no effect
DNA dC->dU-editing enzyme APOBEC-3G (Homo sapiens), sequence (Q9HC16 whole entry, looked up): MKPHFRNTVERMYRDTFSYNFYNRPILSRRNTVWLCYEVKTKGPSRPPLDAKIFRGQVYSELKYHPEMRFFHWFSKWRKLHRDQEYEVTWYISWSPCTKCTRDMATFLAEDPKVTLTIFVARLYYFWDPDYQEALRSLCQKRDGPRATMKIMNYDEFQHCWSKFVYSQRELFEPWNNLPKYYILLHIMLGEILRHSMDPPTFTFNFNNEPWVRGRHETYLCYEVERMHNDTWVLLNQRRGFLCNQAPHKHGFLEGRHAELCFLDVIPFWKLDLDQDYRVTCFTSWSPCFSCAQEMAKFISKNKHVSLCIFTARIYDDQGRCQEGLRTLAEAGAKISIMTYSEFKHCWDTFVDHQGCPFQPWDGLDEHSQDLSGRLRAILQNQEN
Outline: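 Yellow fluorescence (Ex 488, Em 500-530) of Vif-coexpressing HeLa A3G-eYFP cells, scanned by Acumen cytometer, reports blocked A3G degradation. Cells plated at 700/well overnight at 37 deg C before compound addition, then a further overnight compound incubation at 37 deg C.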

[11] = test system: Zika virus NS2B-NS3 protease; assay: Primary screen GU AMC qHTS for Zika virus inhibitors (AID 1347154);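 further: 0% = no-inhibitor control and -100% = no-enzyme control; nearly all actives have a fitted effect of over 70% in size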
Outline: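 Unlinked Zika NS2B hydrophilic domain/NS3 protease domain noncovalent complex (25 nM final) in 10 mM Tris-HCl pH 8.0, 0.01% Tween 20, with AMC peptide substrate. Fluorescence (ex 340, em 450 nm) change over 15 min, room temperature; percent inhibition fitted to 4-parameter Hill equation.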

[12] = Primary qHTS for small molecule stabilizers of the endoplasmic reticulum resident proteome: Secreted ER Calcium Modulated Protein (SERCaMP) assay (AID 1508630); further: on the % scale 0 is the no-effect control and ±100 the full control effect
Outline: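 The SH-SY5Y reporter protocol was run at 3 concentrations up to 38.3 uM (primary) or 11 concentrations (follow-up): 16 h compound, 100 nM thapsigargin for 4 h, then extracellular luciferase luminescence.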

[13] = target: Cytochrome P450 1A2 (Homo sapiens) (UniProt P05177); assay: p450-cyp1a2 (AID 410; calls by dose curve;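 further: -100% = full effect of reference inhibitor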)
Cytochrome P450 1A2 (Homo sapiens), sequence (P05177 whole entry, looked up): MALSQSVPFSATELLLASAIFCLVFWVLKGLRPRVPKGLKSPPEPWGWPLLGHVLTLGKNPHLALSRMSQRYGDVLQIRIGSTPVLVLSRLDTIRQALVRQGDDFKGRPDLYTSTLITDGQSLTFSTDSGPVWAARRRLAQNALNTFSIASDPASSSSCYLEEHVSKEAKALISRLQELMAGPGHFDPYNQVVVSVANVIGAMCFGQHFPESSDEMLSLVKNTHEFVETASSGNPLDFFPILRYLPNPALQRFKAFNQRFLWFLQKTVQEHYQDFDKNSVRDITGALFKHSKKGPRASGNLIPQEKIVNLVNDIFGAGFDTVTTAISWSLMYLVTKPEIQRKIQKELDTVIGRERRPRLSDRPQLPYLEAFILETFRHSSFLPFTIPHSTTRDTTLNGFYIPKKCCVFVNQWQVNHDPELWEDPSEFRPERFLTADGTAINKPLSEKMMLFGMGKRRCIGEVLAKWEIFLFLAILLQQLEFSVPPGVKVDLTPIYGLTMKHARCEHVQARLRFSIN
Outline: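 O-Demethylation of luciferin 6' methyl ether by human CYP1A2 is monitored as luciferase luminescence. Substrate sits at Km (100uM); enzyme is 20nM. Values are scaled to 57 uM furafylline as maximal inhibition.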

[14] = target: Guanine nucleotide-binding protein G(i) subunit alpha-1 (Homo sapiens) (UniProt P63096); assay: qHTS Assay for Inhibitors of RGS12 GoLoco Motif Activity (Green Fluorophore) (AID 879);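 further: 0% = labeled peptide with Gαi1 and full inhibition = labeled peptide alone without protein; negative values mean loss of peptide binding seen as reduced polarization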
Outline: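 A drop in FITC polarization marked displacement of the FITC-tagged RGS12 GoLoco peptide (10 nM) from Gαi1 (50 nM). Compounds were incubated 10 min at room temperature in Tris pH 7.5 buffer containing 150 mM NaCl, 0.1 mM GDP and 0.05% NP40; unlabeled peptide titration served as control.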

[15] = qHTS Assay for Identification of Small Molecule Antagonists for NFkB Signaling Pathway (AID 895; active means well fitted inhibition curve with a large enough effect in the signal ratio, with a control signal flat, not every such curve was filed as active; the % refers to the signal ratio; further: on the % scale 0 is the no-effect control and ±100 the full control effect)
Outline: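 NFkB-bla ME-180 cervical carcinoma cells with beta-lactamase reporter under NFkB response element; compounds added, then TNF alpha at 10 pM final (EC50), 5 h at 37 C. LiveBLAzer substrate 2 h, room temperature; emission 460/530 nm at 405 nm excitation.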

[16] = qHTS Assay for Identification of Small Molecule Agonists for Hypoxia Response Element Signaling Pathway (AID 914; active means well fitted activation curve with a large enough effect in the signal ratio, with a control signal flat, not every such curve was filed as active; the % refers to the signal ratio; further: % of control where 0% means no effect); settings: ME-180 (cervical carcinoma) HRE-bla reporter, beta-lactamase ratio, CoCl2, 17 h; activation: stronger effect = higher value
Outline: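 Cells were plated overnight, pin-dosed with compound in a titration series, co-stimulated with EC50 CoCl2 and incubated 17 hours at 37 degrees Celsius. CCF4 substrate was then loaded, and AC50 values came from the 460nm/530nm ratio.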

[17] = qHTS Assay for Identification of Small Molecule Antagonists for Thrombopoietin (TPO) Signaling Pathway (AID 918); settings: TPO-dependent cell signaling reporter, antagonist mode; further: potency means the concentration at half of the fitted maximal effect; nearly all actives have a fitted effect of over 60% in size
Outline: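 Inhibitors of TPO signaling are sought by stimulating IL-3-starved murine Ba/F3 cells (human TPO receptor, Glycoprotein IIb-driven luciferase) with TPO at its EC50 of 26 pM alongside compound. After 24 hrs at 37 C, reporter luminescence is measured.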

[18] = target: Muscarinic acetylcholine receptor M1 (Rattus norvegicus) (UniProt P08482); assay: qHTS Assay for Antagonists of Acetylcholine Muscarinic M1 Receptor: Measurement of IP-One Response (AID 944); further: nearly all actives have a fitted effect of over 75% in size
Muscarinic acetylcholine receptor M1 (Rattus norvegicus), sequence (P08482 whole entry, looked up): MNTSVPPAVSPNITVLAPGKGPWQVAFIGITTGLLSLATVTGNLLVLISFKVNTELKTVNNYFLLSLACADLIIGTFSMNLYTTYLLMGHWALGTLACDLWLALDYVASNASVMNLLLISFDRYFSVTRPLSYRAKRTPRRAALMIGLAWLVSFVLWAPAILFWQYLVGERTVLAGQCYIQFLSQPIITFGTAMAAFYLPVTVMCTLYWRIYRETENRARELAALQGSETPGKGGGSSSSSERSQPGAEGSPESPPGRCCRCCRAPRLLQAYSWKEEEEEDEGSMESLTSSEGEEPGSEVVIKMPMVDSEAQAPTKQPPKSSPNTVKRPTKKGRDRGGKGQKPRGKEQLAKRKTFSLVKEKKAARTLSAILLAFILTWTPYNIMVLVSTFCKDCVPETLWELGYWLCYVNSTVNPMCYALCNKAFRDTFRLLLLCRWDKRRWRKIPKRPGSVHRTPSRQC
Outline: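 Antagonist mode with rat M1 receptor transfected into CHO cells. Compound is added first for 10 min, carbachol at its EC80 follows for 30 min, and lysis reagents then allow TR-FRET detection of accumulated IP1.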

[19] = target: Pyruvate kinase (Leishmania mexicana) (UniProt Q27686); assay: qHTS Validation Assay for Inhibitors of Leishmania Mexicana Pyruvate Kinase (AID 945);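 further: 0% = DMSO only neutral control wells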
Pyruvate kinase (Leishmania mexicana), sequence (Q27686 2-499 E452W): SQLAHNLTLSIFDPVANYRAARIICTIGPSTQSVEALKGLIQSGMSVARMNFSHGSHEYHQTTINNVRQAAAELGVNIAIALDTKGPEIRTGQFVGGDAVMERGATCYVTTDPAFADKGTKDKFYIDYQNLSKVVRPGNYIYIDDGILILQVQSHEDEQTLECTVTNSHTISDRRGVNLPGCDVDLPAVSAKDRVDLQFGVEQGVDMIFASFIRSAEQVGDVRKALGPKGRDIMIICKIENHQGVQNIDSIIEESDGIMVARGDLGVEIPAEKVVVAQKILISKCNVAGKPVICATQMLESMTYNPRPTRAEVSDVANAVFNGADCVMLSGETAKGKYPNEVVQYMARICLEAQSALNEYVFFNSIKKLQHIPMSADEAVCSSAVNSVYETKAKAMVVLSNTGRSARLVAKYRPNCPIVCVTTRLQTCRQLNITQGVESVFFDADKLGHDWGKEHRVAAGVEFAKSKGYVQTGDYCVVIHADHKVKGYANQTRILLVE
Outline: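 The enzyme is a highly purified E451W mutant of LmPYK used at 0.2 nM. It converts 0.5 mM PEP and 0.1 mM ADP over 1 h at room temperature; product ATP is quantified by luciferase luminescence relative to DMSO controls.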

[20] = target: Pyruvate kinase PKM (Homo sapiens) (UniProt P14618); assay: qHTS Assay for Activators of Human Muscle Pyruvate Kinase (AID 954; active means well fitted curve in the direction sought with a large enough effect, not every such curve was filed as active;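 further: 0% = uninhibited enzyme and -100% = no enzyme or full thiadiazolimine inhibition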)
Outline: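 A coupled luminescent readout tracked ATP made from ADP by purified PKM2. Final conditions included 0.1 nM enzyme, PEP and ADP at 0.5 and 0.1 mM, pH 7.2 imidazole buffer with BSA, and a one-hour room-temperature reaction.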

[21] = target: Alpha-galactosidase (Coffea arabica) (UniProt Q42656); assay: Counterscreen for Glucocerebrosidase Inhibitors: qHTS Assay for Coffee Bean alpha-Galactosidase at pH 4.5 (AID 957);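 further: plate controls were enzyme alone for no effect and no enzyme for full effect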
Alpha-galactosidase (Coffea arabica), sequence (Q42656 whole entry, looked up): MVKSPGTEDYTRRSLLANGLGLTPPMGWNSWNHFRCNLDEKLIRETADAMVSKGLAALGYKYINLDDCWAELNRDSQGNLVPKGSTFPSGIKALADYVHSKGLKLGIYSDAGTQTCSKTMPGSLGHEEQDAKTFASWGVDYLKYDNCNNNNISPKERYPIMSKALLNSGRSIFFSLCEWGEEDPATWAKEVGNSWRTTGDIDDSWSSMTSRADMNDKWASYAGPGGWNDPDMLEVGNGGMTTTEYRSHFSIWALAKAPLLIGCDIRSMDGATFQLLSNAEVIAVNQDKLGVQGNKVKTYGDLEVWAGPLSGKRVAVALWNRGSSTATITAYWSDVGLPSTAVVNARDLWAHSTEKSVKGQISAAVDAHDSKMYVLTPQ
Outline: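 Enzyme is added first (2 nM final), then compounds titrated from 0.7 nM to 77 uM, then 80 uM 4-methylumbelliferyl alpha-D-galactopyranoside; after 20 min at room temperature a pH 10 NaOH/glycine stop precedes fluorescence reading at 365/440 nm.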

[22] = target: Alpha-galactosidase A (Homo sapiens) (UniProt P06280); assay: Counterscreen for Glucocerebrosidase Inhibitors: qHTS Assay for Human alpha-Galactosidase at pH 4.5 (AID 992); further: 0% is about no effect
Alpha-galactosidase A (Homo sapiens), sequence (P06280 whole entry, looked up): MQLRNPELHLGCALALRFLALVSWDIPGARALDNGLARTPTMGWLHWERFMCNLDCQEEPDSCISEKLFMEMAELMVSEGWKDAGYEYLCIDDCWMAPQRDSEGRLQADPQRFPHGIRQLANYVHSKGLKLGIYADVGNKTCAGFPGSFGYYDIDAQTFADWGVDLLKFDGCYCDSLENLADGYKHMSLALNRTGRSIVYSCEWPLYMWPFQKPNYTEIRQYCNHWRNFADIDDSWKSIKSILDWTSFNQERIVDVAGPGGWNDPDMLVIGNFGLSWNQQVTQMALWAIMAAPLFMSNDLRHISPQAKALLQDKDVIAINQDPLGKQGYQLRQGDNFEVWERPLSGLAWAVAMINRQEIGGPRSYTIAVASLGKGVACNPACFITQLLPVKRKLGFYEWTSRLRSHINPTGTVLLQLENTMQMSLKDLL
Outline: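 Citrate buffer pH 4.5, Tween-20 0.005%. Enzyme 2 nM, substrate 80 uM, 20 min RT. Stop pH 10. Fluorescence Ex 365/Em 440. AC50 by Hill fit.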

[23] = target: alpha-glucosidase (Oryza sativa, rice) (UniProt Q653V4); assay: Counterscreen for Glucocerebrosidase Inhibitors: qHTS Assay for Rice alpha-Glucosidase at pH 5.0 (AID 997);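 further: 0% = full activity with enzyme and -100% = basal without enzyme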
Outline: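 Endpoint fluorogenic assay at pH 5.0: compounds (0.7 nM to 77 uM) titrated against 4 nM rice enzyme and 400 uM 4-MU-alpha-glucoside for 20 min at room temperature; NaOH/glycine stop, read ex 365/em 440 nm, Hill-fitted AC50.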

[24] = target: Alpha-galactosidase (Coffea arabica) (UniProt Q42656); assay: Counterscreen for Glucocerebrosidase Inhibitors: qHTS Assay for Coffee Bean alpha-Galactosidase at pH 5.9 (AID 998);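 further: plate controls were uninhibited enzyme for no effect and no-enzyme basal signal for full effect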
Outline: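 In 50 mM citric acid pH 5.9 with 0.005% Tween-20, coffee bean enzyme hydrolyses 80 uM 4-MU alpha-D-galactopyranoside over 20 min at RT. Activity is normalized to controls; AC50 comes from Hill-modelled concentration-response data.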

[25] = target: Ubiquitin carboxyl-terminal hydrolase 1 (Homo sapiens) (UniProt O94782); assay: Inhibitors of USP1/UAF1: Pilot qHTS (AID 504865);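 further: rhodamine fluorescence freed from ubiquitin-rhodamine substrate followed over time; top concentration of the series differs between compounds; on the % scale 0 is the no-effect control and ±100 the full control effect; nearly all actives have a fitted effect of over 35% in size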
Outline: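 USP1/UAF1 complex at 1 nM preincubated 15 min at room temperature with compound, then Ub-Rho substrate added at 150 nM final. Fluorescence (480/540 nm) read kinetically in 50 mM HEPES pH 7.8, 0.5 mM EDTA, 1 mM TCEP, 0.1 mg/ml BSA, 0.01% Tween-20.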

[26] = measured here: cell count channel max response
[27] = measured here: lipid channel max response

N[C@@H](CCP(=O)(O)O)C(=O)O
-9.13%: max response [9, 27]
-5.2%: max response [9, 26]
inactive: Potency [1] > 11.4 µM | activity change, negative = inhibition [2] 9.69% [at 7.69 µM] | activity change, negative = inhibition ([3]; at 7.69 µM (top of the series)) 3.73% | activity, negative = inhibition [4] 11.7% [at 7.69 µM] | Potency [5] > 46 µM | Potency [6] > 46 µM and > 9.22 µM | outcome [7] | Potency [8] | activity change, negative = inhibition [9] -1.66% | Potency [10] | Potency [11] | Potency [12]

C=CCN1CC[C@@]23c4c5ccc(O)c4O[C@H]2/C(=N\N=C2/CC[C@@]4(O)[C@H]6Cc7ccc(O)c8c7[C@@]4(CCN6CC=C)[C@@H]2O8)CC[C@]3(O)[C@@H]1C5
active: Potency [17] 12.6 µM
11.9%: max response [9, 27]
10.9%: max response [9, 26]
inactive: outcome [2] | Potency [13] | activity change, negative = inhibition ([3]; at 38 µM (top of the series)) -21.2% | Potency [5] > 46 µM | Potency [6] > 46 µM | outcome [7] | Potency [8] | outcome [14] | Potency [15] | activation [16] 0.657% | Potency [18] | outcome [19] | outcome [20] | outcome [21] | outcome [22] | outcome [23] | outcome [24] | activity change, negative = inhibition [9] 1.28% | Potency [25] | Potency [10] | Potency [11] | Potency [12]
